Drawing on article PMC7862700, “An all-to-all approach to the identification of sequence-specific readers for epigenetic DNA modifications on cytosine”, this text covers binding signal for one sequence.

What all share (assay): DAPPL (digital affinity profiling via proximity ligation, sequencing); 10 mM Tris-HCl pH 7.5, 50 mM NaCl, 1 mM DTT, 4% glycerol, room temperature, 30 min; GST-TFs on glutathione beads, 16-mer random dsDNA library, 0.1% formaldehyde crosslink after washing; high values mean tight binding
The target of one test is T1, FLI1 (Homo sapiens, UniProt Q01543 1-452).
T1 sequence: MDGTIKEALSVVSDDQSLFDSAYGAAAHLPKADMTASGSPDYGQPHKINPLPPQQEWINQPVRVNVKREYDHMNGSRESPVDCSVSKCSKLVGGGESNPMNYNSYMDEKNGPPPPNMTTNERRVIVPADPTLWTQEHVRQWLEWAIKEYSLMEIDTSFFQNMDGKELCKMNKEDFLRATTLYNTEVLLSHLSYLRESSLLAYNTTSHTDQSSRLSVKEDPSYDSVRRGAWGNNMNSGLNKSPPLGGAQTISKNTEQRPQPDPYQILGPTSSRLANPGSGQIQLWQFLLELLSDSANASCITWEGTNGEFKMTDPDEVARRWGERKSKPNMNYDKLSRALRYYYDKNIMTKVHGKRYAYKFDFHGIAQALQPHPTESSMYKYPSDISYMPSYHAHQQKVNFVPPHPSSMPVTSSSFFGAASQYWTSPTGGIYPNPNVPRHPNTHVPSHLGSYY
Particulars: protein: recombinant; tags: N-terminal GST; dsDNA, one strand shown. The procedure, abridged:
(§1)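 In yeast, human transcription factors were expressed with a GST fusion, then pulled down on glutathione beads and given DNA barcodes. Pooled with a tag-only sample, they were exposed to 200 nmole of a 16-mer random double-stranded DNA library (Tris/NaCl/DTT/glycerol buffer, room temperature, 30 min), washed, crosslinked with 0.1% formaldehyde, proximity-ligated using BsaI/T4 ligase for 1 h at 37 °C, PCR-amplified and read on an Illumina NextSeq500. Each hexamer's frequency of reads for a factor, divided by the matching frequency for the tag-only sample, gives the binding signal.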

The next test addresses T2, ELK1 (Homo sapiens, UniProt P19419 1-428).
T2 sequence: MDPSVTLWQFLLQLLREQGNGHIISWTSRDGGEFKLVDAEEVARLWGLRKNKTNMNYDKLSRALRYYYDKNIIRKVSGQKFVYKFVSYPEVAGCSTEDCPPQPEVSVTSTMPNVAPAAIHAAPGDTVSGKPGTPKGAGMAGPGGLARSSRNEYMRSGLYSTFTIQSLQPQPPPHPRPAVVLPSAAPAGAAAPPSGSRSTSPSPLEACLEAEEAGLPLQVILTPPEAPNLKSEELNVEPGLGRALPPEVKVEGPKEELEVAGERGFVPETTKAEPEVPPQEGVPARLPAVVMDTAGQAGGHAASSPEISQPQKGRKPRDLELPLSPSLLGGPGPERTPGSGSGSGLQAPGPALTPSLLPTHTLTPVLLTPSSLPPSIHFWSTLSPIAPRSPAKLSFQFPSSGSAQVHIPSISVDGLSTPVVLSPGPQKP
Particulars: protein: recombinant; tags: N-terminal GST; dsDNA, one strand shown. The procedure, abridged:
as §1

Another test deals with T3, GABPA (Homo sapiens, UniProt Q06546 1-454).
T3 sequence: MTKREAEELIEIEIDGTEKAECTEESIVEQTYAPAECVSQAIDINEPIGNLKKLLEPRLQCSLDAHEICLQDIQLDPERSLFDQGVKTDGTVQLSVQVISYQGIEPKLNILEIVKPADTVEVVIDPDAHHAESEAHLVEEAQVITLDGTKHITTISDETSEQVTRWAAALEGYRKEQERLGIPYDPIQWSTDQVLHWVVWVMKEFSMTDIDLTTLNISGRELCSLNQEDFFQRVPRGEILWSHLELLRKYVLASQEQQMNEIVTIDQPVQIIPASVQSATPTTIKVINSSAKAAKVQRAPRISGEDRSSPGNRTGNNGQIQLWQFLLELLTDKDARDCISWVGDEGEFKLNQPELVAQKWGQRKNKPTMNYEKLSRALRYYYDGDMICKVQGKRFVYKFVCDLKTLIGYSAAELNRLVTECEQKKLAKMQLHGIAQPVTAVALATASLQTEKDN
The settings on record: protein: recombinant; tags: N-terminal GST; dsDNA, one strand shown. The method in brief:
as §1

The next test concerns the target T4, ERG (Homo sapiens, UniProt P11308 1-479).
T4 sequence: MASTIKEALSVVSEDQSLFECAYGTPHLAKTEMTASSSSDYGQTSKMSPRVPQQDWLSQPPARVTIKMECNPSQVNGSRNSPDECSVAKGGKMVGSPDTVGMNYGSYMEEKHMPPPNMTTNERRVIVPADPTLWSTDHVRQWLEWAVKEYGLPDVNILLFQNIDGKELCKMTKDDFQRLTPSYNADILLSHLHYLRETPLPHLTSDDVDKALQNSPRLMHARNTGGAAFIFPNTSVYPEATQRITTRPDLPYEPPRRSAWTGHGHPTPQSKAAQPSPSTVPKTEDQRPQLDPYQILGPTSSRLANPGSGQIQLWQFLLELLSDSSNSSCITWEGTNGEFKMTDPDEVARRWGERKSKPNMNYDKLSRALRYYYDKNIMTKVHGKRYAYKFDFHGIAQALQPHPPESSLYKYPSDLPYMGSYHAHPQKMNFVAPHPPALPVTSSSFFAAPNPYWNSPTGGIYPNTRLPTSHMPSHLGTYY
The settings on record: protein: recombinant; tags: N-terminal GST; dsDNA, one strand shown. The procedure, abridged:
as §1

Another test concerns the target ELF1 (Homo sapiens, UniProt P32519 1-619). The settings on record: protein: recombinant; tags: N-terminal GST; dsDNA, one strand shown. The method in brief:
as §1

In a further test the target is T5, EHF (Homo sapiens, UniProt Q9NZC4 1-300).
T5 sequence: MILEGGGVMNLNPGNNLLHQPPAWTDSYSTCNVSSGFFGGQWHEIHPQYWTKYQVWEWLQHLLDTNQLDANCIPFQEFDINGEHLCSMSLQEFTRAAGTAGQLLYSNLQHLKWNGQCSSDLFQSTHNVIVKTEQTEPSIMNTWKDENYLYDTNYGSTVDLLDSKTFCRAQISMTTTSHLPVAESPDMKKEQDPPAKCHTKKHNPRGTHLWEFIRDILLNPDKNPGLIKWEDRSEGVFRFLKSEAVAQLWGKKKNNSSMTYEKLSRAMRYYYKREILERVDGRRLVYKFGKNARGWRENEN
Particulars: protein: recombinant; tags: N-terminal GST; dsDNA, one strand shown. The method in brief: as §1

The target in the next test is SPI1 (Homo sapiens, UniProt P17947 1-270). The settings on record: protein: recombinant; tags: N-terminal GST; dsDNA, one strand shown. The procedure, abridged:
as §1

In a further test the target is SPIB (Homo sapiens, UniProt Q01892 1-262). The settings on record: protein: recombinant; tags: N-terminal GST; dsDNA, one strand shown. The procedure, abridged:
as §1

A further test addresses T6, ELK3 (Homo sapiens, UniProt P41970 1-407).
T6 sequence: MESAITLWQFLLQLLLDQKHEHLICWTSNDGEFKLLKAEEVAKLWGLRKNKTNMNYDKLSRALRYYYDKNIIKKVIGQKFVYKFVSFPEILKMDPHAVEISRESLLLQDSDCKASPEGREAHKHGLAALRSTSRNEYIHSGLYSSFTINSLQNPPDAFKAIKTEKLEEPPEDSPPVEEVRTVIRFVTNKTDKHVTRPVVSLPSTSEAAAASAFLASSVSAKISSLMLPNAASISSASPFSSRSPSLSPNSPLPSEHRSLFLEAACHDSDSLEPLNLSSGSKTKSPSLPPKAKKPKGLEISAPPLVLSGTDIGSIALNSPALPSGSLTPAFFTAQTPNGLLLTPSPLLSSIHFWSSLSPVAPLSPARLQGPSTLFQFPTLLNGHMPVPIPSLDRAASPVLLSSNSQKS
Particulars: protein: recombinant; tags: N-terminal GST; dsDNA, one strand shown. The procedure, abridged:
as §1

A further test deals with T7, FEV (Homo sapiens, UniProt Q99581 1-238).
T7 sequence: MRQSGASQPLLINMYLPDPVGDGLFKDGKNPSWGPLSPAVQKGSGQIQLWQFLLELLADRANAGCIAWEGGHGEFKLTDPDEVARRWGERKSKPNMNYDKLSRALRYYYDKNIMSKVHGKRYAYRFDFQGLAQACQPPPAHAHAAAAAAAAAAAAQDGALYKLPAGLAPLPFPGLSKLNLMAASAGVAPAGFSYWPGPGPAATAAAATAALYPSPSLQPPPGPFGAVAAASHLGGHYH
The settings on record: protein: recombinant; tags: N-terminal GST; dsDNA, one strand shown. The method in brief: as §1

The next test deals with ETV5 (Homo sapiens, UniProt P41161 1-510). Particulars: protein: recombinant; tags: N-terminal GST; dsDNA, one strand shown. The procedure, abridged: as §1
ETV5, sequence (P41161 whole entry): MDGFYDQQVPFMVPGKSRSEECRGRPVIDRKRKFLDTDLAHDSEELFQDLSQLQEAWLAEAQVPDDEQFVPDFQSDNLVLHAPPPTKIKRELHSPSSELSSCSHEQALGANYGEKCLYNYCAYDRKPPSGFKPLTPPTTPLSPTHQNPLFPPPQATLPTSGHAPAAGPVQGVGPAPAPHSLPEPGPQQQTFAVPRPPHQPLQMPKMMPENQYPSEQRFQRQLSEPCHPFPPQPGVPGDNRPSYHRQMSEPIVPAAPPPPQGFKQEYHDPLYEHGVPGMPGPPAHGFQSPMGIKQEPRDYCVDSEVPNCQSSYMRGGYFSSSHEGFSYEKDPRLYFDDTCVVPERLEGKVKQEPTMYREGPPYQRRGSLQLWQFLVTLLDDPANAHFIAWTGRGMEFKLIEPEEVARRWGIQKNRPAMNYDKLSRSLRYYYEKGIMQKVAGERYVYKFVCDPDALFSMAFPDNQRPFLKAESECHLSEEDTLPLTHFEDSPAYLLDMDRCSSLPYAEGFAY
The next test deals with HSF1 (Homo sapiens, UniProt Q00613 1-529). The settings on record: protein: recombinant; tags: N-terminal GST; chain copies: 3; dsDNA, one strand shown. The procedure, abridged:
as §1

The next test has as its target T8, SPIC (Homo sapiens, UniProt Q8N5J4 1-248).
T8 sequence: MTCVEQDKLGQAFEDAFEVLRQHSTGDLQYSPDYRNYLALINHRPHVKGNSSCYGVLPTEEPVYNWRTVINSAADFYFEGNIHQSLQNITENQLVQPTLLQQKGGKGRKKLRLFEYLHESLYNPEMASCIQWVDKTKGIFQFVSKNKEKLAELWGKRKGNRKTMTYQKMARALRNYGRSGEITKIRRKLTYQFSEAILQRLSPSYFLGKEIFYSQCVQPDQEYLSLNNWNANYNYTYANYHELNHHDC
Particulars: protein: recombinant; tags: N-terminal GST; dsDNA, one strand shown. The procedure, abridged: as §1

A further test concerns the target ELF4 (Homo sapiens, UniProt Q99607 1-663). The settings on record: protein: recombinant; tags: N-terminal GST; dsDNA, one strand shown. The procedure, abridged: as §1
In the next test the target is T9, ELK4 (Homo sapiens, UniProt P28324-2 1-405).
T9 sequence: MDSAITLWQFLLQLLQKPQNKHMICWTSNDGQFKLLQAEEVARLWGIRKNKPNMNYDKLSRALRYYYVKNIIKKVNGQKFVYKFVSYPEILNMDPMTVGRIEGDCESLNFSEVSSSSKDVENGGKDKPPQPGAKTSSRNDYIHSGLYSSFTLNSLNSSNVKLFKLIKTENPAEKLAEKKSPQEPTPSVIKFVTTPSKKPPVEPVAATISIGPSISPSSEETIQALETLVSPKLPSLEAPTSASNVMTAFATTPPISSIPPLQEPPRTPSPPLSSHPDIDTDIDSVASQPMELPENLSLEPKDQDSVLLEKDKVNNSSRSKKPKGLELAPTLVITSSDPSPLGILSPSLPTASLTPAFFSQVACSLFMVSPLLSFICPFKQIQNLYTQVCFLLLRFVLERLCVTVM
The settings on record: protein: recombinant; tags: N-terminal GST; dsDNA, one strand shown. The method in brief: as §1

Another test concerns the target T10, ETV2 (Homo sapiens, UniProt O00321 1-342).
T10 sequence: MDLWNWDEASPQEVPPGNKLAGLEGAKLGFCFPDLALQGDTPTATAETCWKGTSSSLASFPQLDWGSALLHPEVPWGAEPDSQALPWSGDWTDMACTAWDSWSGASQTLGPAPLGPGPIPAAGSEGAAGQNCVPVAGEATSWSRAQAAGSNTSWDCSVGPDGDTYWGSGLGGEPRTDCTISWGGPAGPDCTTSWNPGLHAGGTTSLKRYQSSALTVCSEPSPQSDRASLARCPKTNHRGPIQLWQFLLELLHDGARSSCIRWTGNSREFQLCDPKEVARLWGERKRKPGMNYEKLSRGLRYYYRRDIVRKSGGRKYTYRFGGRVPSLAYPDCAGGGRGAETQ
The settings on record: protein: recombinant; tags: N-terminal GST; dsDNA, one strand shown. The method in brief: as §1

In the next test the target is T11, ELF3 (Homo sapiens, UniProt P78545 1-371).
T11 sequence: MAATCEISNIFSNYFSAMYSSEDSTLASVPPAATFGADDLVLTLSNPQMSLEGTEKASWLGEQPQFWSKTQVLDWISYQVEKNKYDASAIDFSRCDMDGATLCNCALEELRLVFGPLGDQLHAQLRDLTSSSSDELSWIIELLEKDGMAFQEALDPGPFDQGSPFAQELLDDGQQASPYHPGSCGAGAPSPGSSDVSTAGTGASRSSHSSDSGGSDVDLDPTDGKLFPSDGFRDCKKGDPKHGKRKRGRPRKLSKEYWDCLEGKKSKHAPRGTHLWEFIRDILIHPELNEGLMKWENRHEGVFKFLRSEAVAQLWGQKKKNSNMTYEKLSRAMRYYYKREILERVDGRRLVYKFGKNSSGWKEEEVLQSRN
Particulars: protein: recombinant; tags: N-terminal GST; dsDNA, one strand shown. The procedure, abridged: as §1

The target in a further test is CRX (Homo sapiens, UniProt O43186 1-299). Particulars: protein: recombinant; tags: N-terminal GST; dsDNA, one strand shown. The procedure, abridged:
as §1

A further test deals with ETV1 (Homo sapiens, UniProt P50549 1-477). The settings on record: protein: recombinant; tags: N-terminal GST; dsDNA, one strand shown. The procedure, abridged:
as §1

SPIB, sequence (Q01892 whole entry): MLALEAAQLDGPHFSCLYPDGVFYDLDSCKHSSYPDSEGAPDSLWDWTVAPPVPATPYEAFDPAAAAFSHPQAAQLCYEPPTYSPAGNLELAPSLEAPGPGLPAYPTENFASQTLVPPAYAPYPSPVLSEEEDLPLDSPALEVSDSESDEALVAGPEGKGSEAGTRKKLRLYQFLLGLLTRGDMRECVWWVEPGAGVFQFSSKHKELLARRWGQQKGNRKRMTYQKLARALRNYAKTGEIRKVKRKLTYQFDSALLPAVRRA
ELF1, sequence (P32519 whole entry): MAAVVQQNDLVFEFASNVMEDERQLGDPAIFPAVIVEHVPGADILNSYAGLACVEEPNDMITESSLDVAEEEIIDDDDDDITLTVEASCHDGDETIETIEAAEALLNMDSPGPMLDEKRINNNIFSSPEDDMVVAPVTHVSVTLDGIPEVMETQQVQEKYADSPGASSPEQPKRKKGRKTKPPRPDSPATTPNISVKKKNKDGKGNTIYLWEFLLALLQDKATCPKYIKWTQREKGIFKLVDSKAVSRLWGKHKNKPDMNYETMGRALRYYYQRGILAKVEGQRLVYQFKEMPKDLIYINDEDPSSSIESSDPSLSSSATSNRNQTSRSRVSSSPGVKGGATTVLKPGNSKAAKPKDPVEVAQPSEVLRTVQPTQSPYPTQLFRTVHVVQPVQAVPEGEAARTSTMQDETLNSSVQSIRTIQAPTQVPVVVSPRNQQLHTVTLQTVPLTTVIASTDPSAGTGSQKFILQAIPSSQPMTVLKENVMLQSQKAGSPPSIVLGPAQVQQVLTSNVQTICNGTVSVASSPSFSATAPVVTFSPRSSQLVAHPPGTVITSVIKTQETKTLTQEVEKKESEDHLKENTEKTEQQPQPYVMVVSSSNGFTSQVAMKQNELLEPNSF
HSF1, sequence (Q00613 whole entry): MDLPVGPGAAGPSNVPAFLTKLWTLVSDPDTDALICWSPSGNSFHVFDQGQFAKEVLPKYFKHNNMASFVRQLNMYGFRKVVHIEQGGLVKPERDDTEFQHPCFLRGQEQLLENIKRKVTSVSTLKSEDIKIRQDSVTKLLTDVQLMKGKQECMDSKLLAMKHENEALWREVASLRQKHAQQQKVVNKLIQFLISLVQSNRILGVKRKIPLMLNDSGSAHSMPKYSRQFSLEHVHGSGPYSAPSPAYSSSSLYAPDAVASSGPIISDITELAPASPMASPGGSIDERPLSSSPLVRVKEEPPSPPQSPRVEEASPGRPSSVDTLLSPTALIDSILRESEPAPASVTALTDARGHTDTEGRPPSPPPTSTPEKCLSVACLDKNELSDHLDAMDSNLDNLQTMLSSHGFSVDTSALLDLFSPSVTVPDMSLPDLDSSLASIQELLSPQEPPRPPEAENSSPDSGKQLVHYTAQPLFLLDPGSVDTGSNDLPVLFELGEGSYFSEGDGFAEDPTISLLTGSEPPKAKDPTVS
ELF4, sequence (Q99607 whole entry): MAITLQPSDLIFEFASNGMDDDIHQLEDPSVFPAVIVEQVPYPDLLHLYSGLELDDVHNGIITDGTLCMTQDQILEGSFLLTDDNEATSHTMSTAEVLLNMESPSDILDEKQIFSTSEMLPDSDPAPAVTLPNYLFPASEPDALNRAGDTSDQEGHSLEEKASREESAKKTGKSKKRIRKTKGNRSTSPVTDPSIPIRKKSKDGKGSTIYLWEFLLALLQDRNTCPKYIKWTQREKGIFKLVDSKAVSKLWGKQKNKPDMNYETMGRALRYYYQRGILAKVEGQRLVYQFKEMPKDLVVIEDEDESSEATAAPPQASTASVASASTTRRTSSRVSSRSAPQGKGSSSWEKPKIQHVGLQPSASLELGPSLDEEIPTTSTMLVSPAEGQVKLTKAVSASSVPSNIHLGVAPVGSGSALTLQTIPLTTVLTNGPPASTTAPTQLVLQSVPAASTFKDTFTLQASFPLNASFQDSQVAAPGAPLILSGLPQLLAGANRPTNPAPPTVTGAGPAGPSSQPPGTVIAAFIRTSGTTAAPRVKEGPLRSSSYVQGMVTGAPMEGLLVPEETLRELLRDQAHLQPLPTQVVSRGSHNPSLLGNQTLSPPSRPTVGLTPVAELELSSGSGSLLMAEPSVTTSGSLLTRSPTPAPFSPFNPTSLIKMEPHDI
CRX, sequence (O43186 whole entry): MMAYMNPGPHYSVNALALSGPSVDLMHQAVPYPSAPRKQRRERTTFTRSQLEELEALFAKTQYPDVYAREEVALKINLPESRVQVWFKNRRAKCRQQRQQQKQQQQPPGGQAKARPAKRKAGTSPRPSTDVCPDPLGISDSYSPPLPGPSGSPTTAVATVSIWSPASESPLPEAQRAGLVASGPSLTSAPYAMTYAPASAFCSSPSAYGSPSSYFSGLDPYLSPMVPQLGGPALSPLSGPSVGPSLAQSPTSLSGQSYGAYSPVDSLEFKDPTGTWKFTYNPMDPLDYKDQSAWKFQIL
ETV1, sequence (P50549 whole entry): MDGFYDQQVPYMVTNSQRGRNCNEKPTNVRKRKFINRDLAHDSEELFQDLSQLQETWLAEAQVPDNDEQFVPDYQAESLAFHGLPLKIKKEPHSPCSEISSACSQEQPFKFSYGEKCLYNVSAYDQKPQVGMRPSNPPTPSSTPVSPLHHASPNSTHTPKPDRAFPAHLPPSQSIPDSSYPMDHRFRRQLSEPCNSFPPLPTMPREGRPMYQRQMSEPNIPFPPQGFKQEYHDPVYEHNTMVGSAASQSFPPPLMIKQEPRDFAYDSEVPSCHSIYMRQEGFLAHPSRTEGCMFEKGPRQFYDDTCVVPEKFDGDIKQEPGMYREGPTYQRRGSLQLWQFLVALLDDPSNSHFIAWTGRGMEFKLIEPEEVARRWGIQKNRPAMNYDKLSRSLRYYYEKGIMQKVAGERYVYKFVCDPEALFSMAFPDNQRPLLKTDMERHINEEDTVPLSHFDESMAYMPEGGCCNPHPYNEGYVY

With TCCCGT, the binding signal with FLI1 is 1.24 fold enrichment (6-mer frequency, TF over GST control); with ELK1 it was 1.23 fold enrichment (6-mer frequency, TF over GST control); with GABPA, 1.26 fold enrichment (6-mer frequency, TF over GST control); with ERG, 1.37 fold enrichment (6-mer frequency, TF over GST control); with ELF1, 1.26 fold enrichment (6-mer frequency, TF over GST control); with EHF, 1.35 fold enrichment (6-mer frequency, TF over GST control). The binding signal with SPI1 is 1.43 fold enrichment (6-mer frequency, TF over GST control); with SPIB, 1.3 fold enrichment (6-mer frequency, TF over GST control); with ELK3, 1.3 fold enrichment (6-mer frequency, TF over GST control); with FEV, 1.3 fold enrichment (6-mer frequency, TF over GST control); with ETV5, 1.38 fold enrichment (6-mer frequency, TF over GST control); with HSF1, 1.35 fold enrichment (6-mer frequency, TF over GST control). The binding signal was 1.28 fold enrichment (6-mer frequency, TF over GST control) with SPIC; 1.23 fold enrichment (6-mer frequency, TF over GST control) with ELF4; 1.41 fold enrichment (6-mer frequency, TF over GST control) with ELK4; 1.29 fold enrichment (6-mer frequency, TF over GST control) in the test with ETV2; 1.37 fold enrichment (6-mer frequency, TF over GST control) with ELF3; 1.18 fold enrichment (6-mer frequency, TF over GST control) with CRX. Moreover, the binding signal with ETV1 was 1.3 fold enrichment (6-mer frequency, TF over GST control).
